Measured values taken from PubChem BioAssay (Tox21).
Where “and” joins values, the source holds several entries; their conditions need not be identical. Equal values may be shown once. Results filed as inconclusive are left out. Where a structure was tested more than once in an assay, its records may differ in their call. Calls of active or inactive are those of the source. The call rests on the fitted dose curve; in most records, active means well fitted inhibition curve with a large enough effect in the repeat runs; inconclusive means weak or mixed curves; inactive means no such curve, though single readings can be large or run the other way.

Molecular target: Cytochrome P450 1A2 (Homo sapiens) (UniProt P05177)
Sequence (P05177 whole entry, looked up): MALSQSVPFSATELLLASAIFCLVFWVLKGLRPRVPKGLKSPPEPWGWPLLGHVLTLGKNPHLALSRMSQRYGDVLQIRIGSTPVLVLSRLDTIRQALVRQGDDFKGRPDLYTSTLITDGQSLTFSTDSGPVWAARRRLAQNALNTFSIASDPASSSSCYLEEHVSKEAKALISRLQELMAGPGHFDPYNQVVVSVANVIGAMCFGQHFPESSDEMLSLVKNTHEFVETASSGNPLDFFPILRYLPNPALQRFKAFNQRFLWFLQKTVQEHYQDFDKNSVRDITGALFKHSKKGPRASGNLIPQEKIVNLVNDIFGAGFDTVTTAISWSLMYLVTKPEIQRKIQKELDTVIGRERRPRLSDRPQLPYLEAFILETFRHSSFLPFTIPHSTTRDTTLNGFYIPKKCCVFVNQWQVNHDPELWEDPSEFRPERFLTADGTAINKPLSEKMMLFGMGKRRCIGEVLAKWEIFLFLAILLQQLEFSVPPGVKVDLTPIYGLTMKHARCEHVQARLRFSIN
Test: Cytochrome P450 Family 1 Subfamily A Member 2 (CYP1A2) small molecule antagonists: luciferase reporter qHTS assay (AID 1671199); further: nearly all actives have a fitted effect of over 50% in size
Conditions: P450-Glo CYP1A2 enzyme, luciferin luminescence, 1 h; series mostly up to 53 µM; activity change, negative = inhibition: at the top concentration
Text: National Center for Advancing Translational Sciences [NCATS]
U.S. Environmental Protection Agency [EPA]
National Institutes of Environmental Health Sciences [NIEHS]
National Toxicology Program [NTP]
U.S. Food and Drug Administration [FDA]
Cytochrome P450 (CYP) enzymes are membrane-bound hemeproteins that play a key role in metabolism of drugs and xenobiotics. Evaluation of the effect of chemicals on CYP isozymes is useful to minimize the adverse drug reactions and toxicities in drug development process. Tox21 chemicals were tested for their effect on CYP enzyme activities by using P450-Glo (TM) screening systems (Promega Corporation, Madison, WI). These systems provide a luminescent method containing proluciferin substrates and are converted to luciferin products by CYP isozymes. The luciferin products formed are detected with a luciferin detection reagent, and the amount of light produced is proportional to CYP activity. P450-Glo (TM) CYP1A2 screening system (Catalog. No. V9770) was used to detect the compounds that interfere in CYP1A2 activity. The positive control compound used for CYP1A2 assay is furafylline (Sigma-Aldrich, St. Louis, MO).
Tox21 Assay Protocol Summary:
Two ul of enzyme-substrate mix was dispensed into medium binding white/solid 1536-well plates (Greiner Bio-One North America Inc., Monroe, NC) using a BioRaptr Flying Reagent Dispenser (FRD, Beckman Coulter, Brea, CA). Compounds dissolved in DMSO and positive control (furafyllline) were transferred to the assay plates at 23 nl using a Pintool station (Wako, San Diego, CA). The assay plates were incubated at room temperature for 10 min. Then 2 ul of NADPH regeneration solution was added to each well of the assay plates using an FRD and incubated at room temperature for 1 h. The reaction was stopped by adding 4 ul of detection reagent using an FRD and after 20 min incubation at room temperature the luminescence signal was measured using a ViewLux plate reader (Perkin Elmer, Shelton, CT). Data were expressed as relative luminescence units.
On the % scale 0 is the no-effect control and ±100 the full control effect; potency means the concentration at half of the fitted maximal effect.

Row | SMILES | activity change, negative = inhibition | Potency
1 | CCCCCCCCCCCC[N+](C)(C)C | -5.4% [at 115 µM] (inactive) | –
2 | Oc1ccc(Cl)cc1Cc1cc(Cl)ccc1O | – | 36.2 µM (active) and 39.9 µM (active) and 15.5 µM (active)
3 | CCCCCCCCCCCCCC[P+](CCCC)(CCCC)CCCC | – | 70.6 µM (active) and 79.6 µM (active)
4 | CCC(C)(Oc1ccc(C2(c3ccc(OC(C)(CC)C(=O)O)cc3)CCCCC2)cc1)C(=O)O (stereo not given) | 17.7% (inactive) | –
5 | CC1COC(=O)O1 (stereo not given) | – | inactive
6 | CC1=CC(=O)c2ccccc2C1=O | – | 1.78 µM (active) and 2.75 µM (active)
7 | COC(=O)c1cccc(C(=O)OC)c1 | – | 12.4 µM (active) and 11.2 µM (active)
8 | COc1cc(C(=S)N2CCOCC2)ccc1O | 2.15% (inactive) | –
9 | O=C(Cl)c1cccc(C(=O)Cl)c1 | – | inactive
10 | OCCN1CCNCC1 | 2.87% [at 115 µM] (inactive) | –
11 | CN1C(=O)c2ccc([N+](=O)[O-])cc2C1=O | – | 20 µM (active)
12 | CCN(CC)C(=O)Nc1ccc(OCC(O)CNC(C)(C)C)c(C(C)=O)c1 (stereo not given) | 1.19% (inactive) | –
13 | CCCC(=O)c1ccccc1 | -26.9% [at 115 µM] (inactive) | –
14 | CC(C)(C)c1cc(C(C)(C)C)c(O)c(C(C)(C)C)c1 | – | inactive
15 | O=S(=O)(O)c1ccc2nc(-c3ccccc3)[nH]c2c1 | – | 26.9 µM (active) and 19.5 µM (active)
16 | c1ccc2c(c1)-c1cccc3c1c-2cc1ccccc13 | – | 694 nM (active) and 1 µM (active)
17 | CC(C)(C)NCC(O)c1cc(O)cc(O)c1 (stereo not given) | -0.344% (inactive) | –
18 | Cc1occc(=O)c1OC(=O)C(C)C | -23.5% [at 115 µM] (inactive) | –
19 | CC(=O)OCCOCCOCCOC(C)=O | -10.6% [at 115 µM] (inactive) | –
20 | CCCCC(CC)COC(=O)CC(C(=O)OCC(CC)CCCC)S(=O)(=O)O (stereo not given) | – | 63.3 µM (active)

Row | SMILES | activity change, negative = inhibition | Potency
21 | NCCCCCC(=O)O | -11% (inactive) | –
22 | NNCCc1ccccc1 | – | 11.3 µM (active) and 17.4 µM (active)
23 | NC(N)=NC(=O)Cc1c(Cl)cccc1Cl | -2.82% (inactive) | –
24 | CCn1c2ccccc2c2cc(N)ccc21 | – | 626 nM (active) and 2.24 µM (active) and 5.03 µM (active)
25 | CCN1CCCC1CNC(=O)c1cc(S(=O)(=O)CC)c(N)cc1OC (stereo not given) | -9.83% (inactive) | –
26 | Cc1cc(OCCOCC[N+](C)(C)Cc2ccccc2)ccc1C(C)(C)CC(C)(C)C | -1.47% (inactive) | –
27 | N[C@@H]1CONC1=O | -21.3% (inactive) | –
28 | CC(C)CCOC(=O)c1ccc(N(C)C)cc1 | – | 2.88 µM (active)
29 | Oc1c(Cl)cc(Cl)cc1Sc1cc(Cl)cc(Cl)c1O | – | 72.2 µM (active) and inactive
30 | COc1ccc(Cc2cnc(N)nc2N)cc1OC | 12.9% (inactive) | –
31 | Oc1c(Cl)cc(Cl)c(Cl)c1Cc1c(O)c(Cl)cc(Cl)c1Cl | -28.6% (inactive) | –
32 | Nc1cc(S(=O)(=O)O)cc2cc(S(=O)(=O)O)cc(O)c12 | – | inactive and 39.9 µM (active)
33 | CC(C)(C)c1ccccc1 | – | 20 µM (active)
34 | O=C1OC2(c3ccc(O)cc3Oc3cc(O)ccc32)c2ccccc21 | – | inactive
35 | O=C1NCC2(CCN(CCc3ccccc3)CC2)O1 | 14.5% (inactive) | –
36 | O=C(O)c1cn(-c2ccc(F)cc2)c2cc(N3CCNCC3)c(F)cc2c1=O | – | inactive
37 | O=C(O[C@@H]1Cc2c(O)cc(O)cc2O[C@@H]1c1cc(O)c(O)c(O)c1)c1cc(O)c(O)c(O)c1 | -11% [at 115 µM] (inactive) | –
38 | COc1ccc(COC(C)=O)cc1 | – | 28.8 µM (active) and 44.8 µM (active)
39 | CC(C(O)c1ccc(O)cc1)N1CCC(Cc2ccccc2)CC1 (stereo not given) | -4.52% (inactive) | –
40 | CC1=C(C=O)C(C)(C)CC=C1 | -8.38% [at 115 µM] (inactive) | –
